# From PubChem BioAssay
# “And” between values parts separate entries of the source, which are not always exact repeats. Equal values may be shown once. The source made the active and inactive calls.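 How the source made its calls, unless noted: active means thallium flux through the channel raised or lowered by more than 3 SD from vehicle-only wells, actives on both sides; inactive means the rest.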
# How the values were obtained:
# [1] = P. berghei load reduction in hepatocytes – cell-based, HepG2, luciferase luminescence, HepG2 viability, primary screen (AID 624349; in the data active means parasite load remaining mostly below about 12%, no sharp cut-off; inactive means mostly above about 10%;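 further: 100% = mean of DMSO negative control wells on the same plate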); conditions: P. berghei liver stage in HepG2, luciferase luminescence, concentration not given here; parasite load remaining: stronger effect = lower value; viability: measured here: HepG2 viability without parasites
# [2] = signal quenchers or enhancers, Cy5 substrate/SSB – biochemical, NIH Clinical Collection, E. coli SSB, artefact control for HCV NS3 helicase inhibitor project (AID 743268; call rule not given here); conditions: Cy5-oligo bound E. coli SSB, fluorescence interference
# [3] = tested on: Hepatitis C virus NS3 helicase; assay: blockers of NS3h binding to DNA – biochemical, fluorescence polarization, NIH Clinical Collection, primary screen (AID 743270; call rule not given here); conditions: NS3 helicase binding to Cy5-dT15 DNA, stronger effect = higher value, concentration not given here
# [4] = molecular target: Single-stranded DNA-binding protein (Escherichia coli (strain K12)) (UniProt P0AGE0); assay: SSB-ssDNA binding inhibitors – biochemical, fluorescence polarization, NIH Clinical Collection, counter-screen for HCV NS3 helicase inhibitor project (AID 743271; in the data active means inhibition above about 28%); conditions: E. coli SSB-DNA binding, stronger effect = higher value, concentration not given here
# [5] = compounds distorting NS3 helicase fluorescence signal – biochemical, NIH Clinical Collection, artefact control for HCV NS3 helicase inhibitor project (AID 743272; call rule not given here;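 further: HCV NS3 helicase with a Cy5 labelled single stranded DNA probe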); conditions: fluorescence interference counterscreen, HCV NS3 helicase assay; stronger effect = lower value
# [6] = viability loss with induced miR-34 in A549 – imaging, A549 dox-inducible miR-34, nuclei and caspase counts, primary screen (AID 1347080;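 active means compounds whose cell count with miR-34 switched on is under 0.7 times the count with it off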); conditions: A549 miR-34 inducible, Hoechst nuclei count, 48 h
# [7] = galactose survival enhancers in mitochondrial complex I cybrids – cell-based, galactose medium, ATP luminescence, primary screen (AID 1645843;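 active means z-score of at least 1.8 in each of two replicates, scored against plate mean and spread of sample wells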;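 further: positive z means more ATP and so rescue of galactose-driven cybrid death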); conditions: complex I mutant cybrid cells, 72 h, stronger effect = higher value
# F380Y = assay: BK channel mutant inhibitors and activators – cell-based, U2OS BacMam, thallium flux, beta subunits, selectivity assay, profiling panel (AID 1259406); conditions: U2OS BacMam BK variants, at 30 µM;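 further: initial slope of Thallos dye fluorescence rise after thallium is added; log ratio against the mean of 0.3% DMSO vehicle wells on the same plate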
# F380Y/beta1 = assay: as above; conditions: U2OS BacMam BK variants, at 30 µM
# F380Y/beta2Delta = assay: as above; conditions: U2OS BacMam BK variants, at 30 µM
# F380Y/beta4 = assay: as above; conditions: U2OS BacMam BK variants, at 30 µM
# [8] = molecular target: Calcium-activated potassium channel subunit alpha-1 (Homo sapiens) + Leucine-rich repeat-containing protein 26 (Homo sapiens) (UniProt Q12791+Q2I0M4); assay: as above; conditions: U2OS BacMam BK variants, F380Y/Slo1WT/gamma1, at 30 µM
# Chain of Calcium-activated potassium channel subunit alpha-1 (Homo sapiens) + Leucine-rich repeat-containing protein 26 (Homo sapiens) (Q2I0M4 whole entry, looked up, one chain of several): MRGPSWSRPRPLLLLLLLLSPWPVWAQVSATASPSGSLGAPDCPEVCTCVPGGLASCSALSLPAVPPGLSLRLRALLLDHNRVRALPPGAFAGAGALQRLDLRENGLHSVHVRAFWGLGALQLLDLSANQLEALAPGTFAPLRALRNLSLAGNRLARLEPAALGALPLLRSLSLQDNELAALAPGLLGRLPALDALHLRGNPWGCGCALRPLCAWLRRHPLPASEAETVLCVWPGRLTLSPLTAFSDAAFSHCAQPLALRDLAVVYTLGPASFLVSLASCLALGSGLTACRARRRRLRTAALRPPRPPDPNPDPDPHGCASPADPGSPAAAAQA
# R275C = assay: as above; conditions: U2OS BacMam BK variants, at 30 µM
# R275C/beta1 = assay: as above; conditions: U2OS BacMam BK variants, at 30 µM
# R275C/beta2Delta = assay: as above; conditions: U2OS BacMam BK variants, at 30 µM
# R275C/beta4 = assay: as above; conditions: U2OS BacMam BK variants, at 30 µM
# R275C/Slo1WT/beta2 = assay: as above; conditions: U2OS BacMam BK variants, at 30 µM
# [9] = tested on: Neuropilin-2 / VEGF-C interaction (human); assay: small molecules blocking Neuropilin-2/VEGF-C interaction – biochemical, microplate binding format, z-score (AID 743281; call rule not given here); conditions: microplate NRP2/VEGF-C binding assay; stronger effect = lower value
# [10] = modulation of C. elegans fzo-1 (AID 1259413; call rule not given here;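 further: fzo-1 mutant C. elegans worms in liquid wells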); conditions: C. elegans fzo-1 modulator screen, mean read-out; stronger effect = higher value
# [11] = stronger effect = lower value, cell number ratio, induced over uninduced
# [12] = measured here: relative caspase fold change +Dox/-Dox
# [13] = measured here: total cells with miR-34 induction, stronger effect = lower value
# [14] = measured here: total cells without miR-34 induction
compound,measurement,setting,value
CC(=CCC1=C(C)C(=O)c2ccccc2C1=O)CCCC(C)CCCC(C)CCCC(C)C (stereo not drawn),parasite load remaining,[1],49.5% (inactive)
same,viability,[1],97.8%
same,fluorescence ratio,[2],1.04 (inactive)
same,inhibition,[3],-1.36% (inactive)
same,inhibition,[4],3.34% (inactive)
same,fluorescence ratio,[5],0.97 (inactive)
same,fold change,[6]; [11],1.25 (inactive)
same,fold change,[6]; [12],2.78
same,cell count,[6]; [13],7560
same,cell count,[6]; [14],6060
same,z-score,[7],-1.38 (inactive)
same,log fold change Tl+ flux,F380Y,-0.0115 (inactive)
same,log fold change Tl+ flux,F380Y/beta1,0.045 (inactive)
same,log fold change Tl+ flux,F380Y/beta2Delta,0.0296 (inactive)
same,log fold change Tl+ flux,F380Y/beta4,0.0448 (inactive)
same,log fold change Tl+ flux,[8],0.0507 (inactive)
same,log fold change Tl+ flux,R275C,0.0242 (inactive)
same,log fold change Tl+ flux,R275C/beta1,0.0513 (inactive)
same,log fold change Tl+ flux,R275C/beta2Delta,0.0188 (inactive)
same,log fold change Tl+ flux,R275C/beta4,0.0575 (inactive)
same,log fold change Tl+ flux,R275C/Slo1WT/beta2,-0.0288 (inactive)
C=CC1=C(C(=O)O)N2C(=O)[C@@H](NC(=O)C(=NOCC(=O)O)c3csc(N)n3)[C@H]2SC1,parasite load remaining,[1],68.9% (inactive)
same,viability,[1],69.9%
same,fluorescence ratio,[2],1.01 (inactive)
same,inhibition,[3],27.7% (active)
same,inhibition,[4],94.9% (active)
same,fluorescence ratio,[5],0.95 (inactive)
same,log fold change Tl+ flux,F380Y,0.0111 (inactive)
same,log fold change Tl+ flux,F380Y/beta1,-0.0102 (inactive)
same,log fold change Tl+ flux,F380Y/beta2Delta,0.02 (inactive)
same,log fold change Tl+ flux,F380Y/beta4,0.0293 (inactive)
same,log fold change Tl+ flux,[8],0.111 (active)
same,log fold change Tl+ flux,R275C,-0.011 (inactive)
same,log fold change Tl+ flux,R275C/beta1,-0.021 (inactive)
same,log fold change Tl+ flux,R275C/beta2Delta,0.0194 (inactive)
same,log fold change Tl+ flux,R275C/beta4,0.0168 (inactive)
same,log fold change Tl+ flux,R275C/Slo1WT/beta2,0.00126 (inactive)
CN1CCN2c3ncccc3Cc3ccccc3C2C1 (stereo not drawn),parasite load remaining,[1],85% (inactive)
same,viability,[1],76.9%
same,fluorescence ratio,[2],0.98 (inactive)
same,inhibition,[3],-1.97% (inactive)
same,inhibition,[4],-2.76% (inactive)
same,fluorescence ratio,[5],0.93 (inactive)
same,z-score,[9],-0.469 (inactive)
same,mean signal,[10],257 (inactive)
same,fold change,[6]; [11],0.923 (inactive) and 0.892 (inactive) and 0.933 (inactive)
same,fold change,[6]; [12],1.2 and 4.96 and 1.4
same,cell count,[6]; [13],9270 and 8700 and 7820
same,cell count,[6]; [14],10000 and 9750 and 8380
same,z-score,[7],0.645 (inactive) and -0.265 (inactive)
CN1CCc2cc(Cl)c(O)cc2[C@@H](c2ccccc2)C1,parasite load remaining,[1],38.6% (inactive)
same,viability,[1],72.6%
same,fluorescence ratio,[2],0.96 (inactive)
same,inhibition,[3],-5.46% (inactive)
same,inhibition,[4],-6.69% (inactive)
same,fluorescence ratio,[5],1.01 (inactive)
same,z-score,[9],-1.33 (inactive)
same,mean signal,[10],255 (inactive)
same,fold change,[6]; [11],0.95 (inactive) and 0.955 (inactive)
same,fold change,[6]; [12],1.25 and 1.04
same,cell count,[6]; [13],9640 and 8960
same,cell count,[6]; [14],10100 and 9370
same,z-score,[7],-0.095 (inactive) and 0.675 (inactive)
